Compounds without any hit were thinned out: in the full panel of roughly 79,000, 15% have a hit. Cut-off read from the data, not from the text of the source: active = growth inhibition above about 70%; inactive = the rest.
What was measured:
[1] = NCI Yeast Anticancer Drug Screen. Data for the rad50 strain (AID 155);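 note: 0% = growth of vehicle-only cultures of the same strain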; conditions: S. cerevisiae rad50 strain growth inhibition; at 50.0 µM; stronger effect = higher value
In short: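 Cells are treated with compound, grown, and their growth is then scored against vehicle-only cultures of the same repair-deficient yeast strain.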

[2] = NCI Yeast Anticancer Drug Screen. Data for the mec2-1 strain (AID 157); conditions: S. cerevisiae mec2-1 strain, at 50.0 µM, stronger effect = higher value
In short: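 Test agents were screened against the mec2-1 yeast strain, with defined DNA repair or cell cycle alteration. Growth was scored as inhibition against vehicle-only controls.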

[3] = NCI Yeast Anticancer Drug Screen. Data for the sgs1 mgt1 strain (AID 161);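 note: 0% = growth of cultures given vehicle only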; conditions: S. cerevisiae sgs1 mgt1 strain, at 50.0 µM, stronger effect = higher value
In short: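 Read-out: growth inhibition vs vehicle controls. Cells: mutant yeast strain deficient in DNA damage repair.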

[4] = NCI Yeast Anticancer Drug Screen. Data for the cln2 rad14 strain (AID 165);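 note: 0% = growth equal to vehicle treated cultures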; conditions: S. cerevisiae cln2 rad14 strain, at 50.0 µM, stronger effect = higher value
In short: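 Growth of compound-exposed yeast (cln2 rad14 genotype) measured and expressed as inhibition relative to vehicle.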

[5] = NCI Yeast Anticancer Drug Screen. Data for the bub3 strain (AID 167); conditions: S. cerevisiae bub3 mutant strain, at 50.0 µM, stronger effect = higher value
In short: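 Part of a panel of yeast mutants defective in DNA damage repair or cell cycle regulation. Each strain is grown with compound, and inhibition is calculated relative to solvent-treated cultures.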

[6] = NCI Yeast Anticancer Drug Screen. Data for the mlh1 rad18 strain (AID 175); conditions: S. cerevisiae mlh1 rad18 strain growth inhibition; at 50.0 µM; stronger effect = higher value
In short: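 In this whole-cell yeast screen, a strain with altered DNA damage repair is challenged with compound, and its growth is measured against matched vehicle-treated controls.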

Measured: growth inhibition

CNc1nc2c(C)ccc3[nH]c(N(C)C)nc3c-2n1
inactive: [1] 14.2% | [2] -32.8% | [3] 11.3% | [4] 8.1% | [5] 4.65% | [6] -10.9%

CCCCC1C(=O)N(c2ccc(S(=O)(=O)Nc3ccccn3)cc2)N(c2ccc(O)c(C(=O)O)c2)C1=O (configuration not stated)
inactive: [1] 21.8% | [2] 23.7% | [3] 6.7% | [4] 23.2% | [5] 34.6% | [6] 8.85%

CNC(=S)/C(=N\Nc1nc[nH]c1C(N)=O)C(N)=S
inactive: [1] -3.7% | [2] 7.85% | [3] 38.5% | [4] -0.8% | [5] 15.1% | [6] 21.1%

CCC(C)C1(O)OC2CC3(C)OC(=CC3=O)/C(C)=C\C3OC(=O)C1(C)C32 (configuration not stated)
inactive: [1] 7.65% | [2] -31.2% | [3] 37.5% | [4] 6.4% | [5] -20.1% | [6] -35.9%

CC1=C2NCN(C)N=C2C(C#N)(C#N)C1(C#N)C#N
inactive: [1] 24% | [2] 35.4% | [3] -15.3% | [4] 2.25% | [5] -12.2% | [6] -13.1%

COC(=O)c1cc(C#N)[nH]c1-c1ccsc1
inactive: [1] -27.4% | [2] -8% | [3] -10.8% | [4] 6.4% | [5] -3.4% | [6] 6.9%

Cc1ccc(/C=N/Nc2ccccn2)s1
inactive: [1] -10.9% | [2] -12.5% | [3] -2% | [4] 11.4% | [5] -11.2% | [6] 0.7%

Reference: PubChem BioAssay (NCI)
